PubChem BioAssay

Tested on: not listed separately
Assay: mitochondrial membrane potential change in A549 cells, profiling panel, cell-based, JC-1 fluorescence, basal, 24 h, 100 nL (AID 1138);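 note: A549 lung adenocarcinoma cells under basal conditions with no added stimulus; test concentration not given here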
Settings: higher = more signal

In order of rising z-score:
1. CCOC(=O)C[C@H]1[C@H](OC(=O)Cc2ccc3c(c2)OCO3)[C@@H](NC(=O)CC(C)C)c2cc(OCCCO)ccc2N1C(=O)c1ccc2ccccc2n1  -0.944
2. COC(=O)C[C@H]1O[C@]2(C(=O)N(C)c3ccccc32)[C@@H](C)[C@@H]1[Si](C)(C)c1ccccc1  0.186
3. O=C1O[C@H](c2ccccc2)[C@H](c2ccccc2)N2[C@H]1[C@@H](C(=O)N1CCN(c3ncccn3)CC1)[C@]1(C(=O)Nc3ccc(C#CC4(O)CCCCCC4)cc31)[C@H]2c1ccc(O)cc1  1.36

Tested on: Lefty1
Assay: Lefty1 binders on small-molecule microarrays, primary screen, biochemical, small-molecule microarray, 635/667 nm fluorescence (AID 1139)
Settings: small-molecule microarray binding, fluorescence 635/667; higher = more signal

In order of falling composite z-score:
1. COc1ccc([Si](C)(C)[C@@H]2[C@@H](CC(=O)N(CCO)Cc3ccccc3)O[C@]3(C(=O)N(Cc4cccc(I)c4)c4ccccc43)[C@H]2C)cc1  1.51
2. COc1ccc([Si](C)(C)[C@H]2[C@H](CC(=O)N3CCC[C@H]3CO)O[C@@]3(C(=O)N(C)c4c(Br)cc(C)cc43)[C@@H]2C)cc1  1.43
3. CCOC(=O)C[C@H]1[C@H](OC(=O)c2ccccc2-c2ccccc2)[C@@H](NC(=O)CC(C)C)c2cc(OCCCO)ccc2N1C(=O)c1ccccc1  1.01
4. CCOC(=O)C[C@H]1[C@H](OC(=O)c2cc3ccccc3oc2=O)[C@@H](NC(=O)Cc2ccc(OC)cc2)c2cc(OCCCO)ccc2N1C(=O)Cc1ccc(OC)cc1  0.983
5. COCCCNC(=O)[C@@]1(Cc2ccccc2I)c2ccccc2C(=O)N(C2CCCCC2)[C@H]1c1ccc(CO)cc1  0.812
6. O=C1c2ccccc2[C@@]2(Cc3ccccc3N(CC(F)(F)F)C2=O)[C@H](c2ccc(CO)cc2)N1Cc1ccccc1  0.759
7. CN(C)CCCCNC(=O)[C@H]1C[C@H]2C(=O)N[C@@H](CCCCN(C)C)C(=O)N2[C@H]1c1ccc(O)cc1  0.754
8. COCCOC(=O)N1C(=O)[C@@]2(c3cc(C#CC4(O)CCCCCC4)ccc31)[C@H](C(N)=O)[C@H]1C(=O)O[C@H](c3ccccc3)[C@H](c3ccccc3)N1[C@@H]2c1ccc(OCCO)cc1  0.673
9. CCOC(=O)C[C@H]1[C@H](OC(=O)c2ccc(-c3ccccc3)cc2)[C@@H](NC(=O)c2ccc(-c3ccccc3)cc2)c2cc(OCCCO)ccc2N1C(=O)c1ccccc1  0.627
10. COc1ccc(C(=O)Nc2cccc(CN3C(=O)[C@]4(O[C@H](CC(=O)N(CCO)Cc5ccccc5)[C@@H]([Si](C)(C)c5ccc(OC)cc5)[C@@H]4C)c4ccccc43)c2)cc1  0.565
11. [N-]=[N+]=NCc1ccccc1[C@H]1OC(c2ccc(OCCCO)cc2)=N[C@@]1(Cc1ccccc1N=[N+]=[N-])C(N)=O  0.174
12. CC(C)N1C(=O)[C@@]2(Cc3ccccc31)c1ccccc1C(=O)N(Cc1ccccc1)[C@H]2c1ccc(CO)cc1  0.13
13. C[C@]1(C(=O)NC2CC2)c2ccccc2C(=O)N(Cc2cc(F)cc(C(F)(F)F)c2)[C@H]1c1ccc(CO)cc1  0.0495
14. CCCC[C@@H](O)C1=C(C)Cn2c(=O)n(-c3ccccc3)c(=O)n2[C@H]1CO  0.0378
15. CCOC(=O)C1=CC[C@@H](c2ccccc2)N(S(=O)(=O)c2ccc(C)cc2)[C@@H]1C#N  -0.0273
16. C=CC[C@]1(C(=O)NCC(O)CO)N=C(c2ccc(OCCCO)cc2)O[C@H]1c1ccccc1CN=[N+]=[N-] (some centres not stated)  -0.0497
17. COC(=O)C1=CC(CCCO)=CC(c2ccc(CN3CCCC3)cc2)N(C)C=C1C(=O)OC (configuration not stated)  -0.079
18. O=C1O[C@H](c2ccccc2)[C@H](c2ccccc2)N2[C@H]1[C@@H](C(=O)O)[C@]1(C(=O)Nc3ccccc31)[C@H]2c1ccc(OCCO)cc1  -0.193
19. CC(C)N1CC=CC23O[C@@H]4/C=C\CCCOC(=O)C4[C@H]2C(=O)N(C(C)CO)[C@@H]3C1=O (some centres not stated)  -0.246
20. COCCCNC(=O)[C@]1(Cc2ccccc2N=[N+]=[N-])N=C(c2ccc(OCCCO)cc2)O[C@@H]1c1ccccc1  -0.252
21. CO[C@H]1O[C@H](CO)[C@@H](OC(=O)CCc2ccccc2)[C@@H]2OC(=O)[C@@H](Cc3ccc4ccccc4c3)C/C=C/C[C@H](Cc3ccc4ccccc4c3)C(=O)O[C@@H]12  -0.346
22. CC(C)c1ccc(NN2C(C(O)c3ccccc3)C=CC3C(=O)N(c4ccccc4)C(=O)C32)cc1 (configuration not stated)  -0.56
23. O=C(N1CCOCC1)[C@]1(CCS(=O)(=O)c2ccccc2)N=C(c2ccc(OCCCO)cc2)O[C@@H]1c1ccccc1  -0.588
24. CC(CO)N1C(=O)[C@@H]2[C@H]3C(=O)OCC=C[C@H]3OC23C=CCN(c2ccc4ccccc4c2)C(=O)[C@@H]13 (some centres not stated)  -2.07
